The values below come from PubChem BioAssay (Tox21).

A short description of test [1]: qHTS assay to identify small molecule agonists of the RXR signaling pathway - cell viability counter screen (AID 1159529). Also: nearly all actives have a fitted effect of over 50% in size. Also: potency is read from the fitted curve at half-maximal effect. Summed up: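 In this parallel viability measure, GeneBLAzer RXR-alpha HEK 293T cells (2% charcoal-stripped FBS) were given a 5 hr preincubation, treated with compounds 16 hr at 37 C, and read by CellTiter-Glo luminescence.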
A short description of test [2]: qHTS assay to identify small molecule antagonists of the retinoid acid receptor (RAR) signaling pathway - cell viability counter screen (AID 1159551). Also: nearly all actives have a fitted effect of over 35% in size. Summed up: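 Luminescent ATP quantitation (CellTiter-Glo) gave cell viability in C3RL4 cells exposed to test chemicals for 6 h at 37 C alongside 1 uM final retinol.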
The nature of test [3]: qHTS assay to identify small molecule antagonists of the retinoic acid receptor (RAR) signaling pathway (AID 1159552; also: nearly all actives have a fitted effect of over 50% in size). The procedure, abridged:
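C3RL4 RARE-luc cells, overnight plating; retinol 1 uM final added right after compound; 6 hr 37 C; luciferase read at 30 min RT.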
A general note: Quantitative high-throughput screening tests each substance at several concentrations.

Test [4] is described as follows: qHTS assay to identify small molecule agonists of the retinoic acid receptor (RAR) signaling pathway (AID 1159553). Conditions: C3RL4 RARE luciferase reporter, agonist, 6 h; activation: at 73.3 µM (top of the series) unless noted. The procedure, abridged: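 Luminescence from a RARE-driven luciferase reporter in C3RL4 cells served as the read-out, measured after 30 min with detection reagent at room temperature. Compounds in DMSO were applied for 6 hr at 37 C following overnight seeding.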

Test [5] can be described thus: qHTS assay to identify small molecule antagonists of the estrogen related receptor (ERR) signaling pathway from Tox21 library - cell viability counter screen (AID 1224834). Also: nearly all actives have a fitted effect of over 30% in size. Also: potency is read from the fitted curve at half-maximal effect. The procedure, abridged: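 Fluorescence from CellTiter-Fluor gives the viability read-out, taken 30 min after reagent addition. Before that, ERR cells seeded 6 h earlier were incubated with compounds for 17.5 h at 37 C.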

Test [6] has as its target Luciferin 4-monooxygenase (Photinus pyralis) (UniProt P08659). The experiment in a line: qHTS assay to identify small molecule inhibitors of firefly luciferase (AID 1224835). Also: nearly all actives have a fitted effect of over 25% in size. Also: potency is read from the fitted curve at half-maximal effect. The procedure, abridged:
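Quantitative HTS format; KM concentrations of both substrates. Purified P. pyralis FLuc activity quantified from luminescence images.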

Test [7] is described as follows: qHTS assay to identify small molecule agonists of the constitutive androstane receptor (CAR) signaling pathway - cell viability counter screen (AID 1224836). Also: nearly all actives have a fitted effect of over 45% in size. The procedure, abridged:
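Using CellTiter-Fluor, viability of HepG2 cells harbouring hCAR and CYP2B6-2.2kb was measured following 23 h incubation with a 15-concentration compound series plus PK11195 (0.75 uM final).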

Test [8] deals with Nuclear receptor subfamily 1 group I member 3 (Homo sapiens) (UniProt Q14994). As to the kind of experiment: qHTS assay to identify small molecule antagonists of the constitutive androstane receptor (CAR) signaling pathway (AID 1224838).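 Also: HepG2 cells stably expressing hCAR with CYP2B6 luciferase reporter stimulated by CITCO; nearly all actives have a fitted effect of over 40% in size.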 Also: potency is read from the fitted curve at half-maximal effect. Summed up:
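HepG2-CYP2B6-hCAR cells; 4 h pre-incubation; cpd (15 conc) + CITCO 50 nM final; 24 h, 37 C/5% CO2; ONE-Glo, luminescence.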

Test [9] shares this target. As to the kind of experiment: qHTS assay to identify small molecule agonists of the constitutive androstane receptor (CAR) signaling pathway (AID 1224839).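 Also: HepG2 cells stably carrying human CAR and a CYP2B6 luciferase reporter; nearly all actives have a fitted effect of over 15% in size.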 The procedure, abridged:
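Double-stable HepG2 cells (hCAR, CYP2B6-2.2kb) seeded 4 h before compound addition. Exposure 24 h with 0.75 uM PK11195 final. Luciferase detected by ONE-Glo.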

Test [10] is described as follows: qHTS assay to identify small molecule antagonists of the estrogen related receptor signaling pathway with the pleiotropic PPARgamma coactivator (PGC) from Tox21 10K library - cell viability counter screen (AID 1224840; active = well fitted cell-killing curve with a large enough effect in the repeat runs, not every such curve was filed as active; also: nearly all actives have a fitted effect of over 40% in size; also: potency is read from the fitted curve at half-maximal effect). Summed up:
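PGC/ERR cells, 2,000/well; 6 h pre-incubation 37 C/5% CO2; cpd in DMSO via pin tool; 17.5 h 37 C; CellTiter-Fluor, 30 min; fluorescence.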

Test [11] can be described thus: qHTS assay to identify small molecule antagonists of the estrogen related receptor signaling pathway with the pleiotropic PPARgamma coactivator (PGC) from Tox21 10K library (AID 1224841; call rule not given here; also: actives are mostly falling curves and most rising ones were filed inactive; nearly all actives have a fitted effect of over 50% in size). The procedure, abridged:
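PGC/ERR cell line, 2,000 cells/well; 6 h pre-incubation 37 C/5% CO2; compounds (DMSO) pinned in; 18 h, 37 C; One-Glo, 30 min RT; luminescence.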

Test [12] is described as follows: qHTS assay to identify small molecule agonists of the estrogen related receptor signaling pathway with the pleiotropic PPARgamma coactivator (PGC) from Tox21 10K library (AID 1224842). Also: nearly all actives have a fitted effect of over 15% in size. The procedure, abridged: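 PGC/ERR reporter cells (NTP line) were seeded 2,000 per well, rested 6 h at 37 C/5% CO2, then pin-dosed with compounds in DMSO for 18 h at 37 C; luciferase read by One-Glo luminescence after 30 min at room temperature.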

Test [13] addresses Thyrotropin receptor (Homo sapiens) (UniProt P16473). As to the kind of experiment: qHTS assay to identify small molecule agonists of the thyroid stimulating hormone receptor (TSHR) signaling pathway (AID 1224843; calls by dose curve; also: nearly all actives have a fitted effect of over 45% in size). Summed up: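 TSHR-expressing HEK293 cells (800 per well) were exposed to compounds for 30 min at room temperature. cAMP was then detected by HTRF competition with cAMP-d2 and anti-cAMP cryptate, read after 1 h at room temperature. Fifteen concentrations, triplicate.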

Test [14] in a line: qHTS assay to identify small molecule antagonists of the constitutive androstane receptor (CAR) signaling pathway - cell viability counter screen (AID 1224837). Also: nearly all actives have a fitted effect of over 45% in size. Summed up:
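HepG2-CYP2B6-hCAR cells, 2500/well, 4 hr pre-incubation; compound titration, 15 conc.; CITCO 50 nM final; 23 hr, 37 C/5% CO2; CellTiter-Fluor, fluorescence intensity.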

Test [15] is described as follows: qHTS assay to identify small molecule antagonists of the estrogen related receptor (ERR) signaling pathway (AID 1224819;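 also: luminescence from an ERR-driven luciferase reporter measured with One-Glo reagent; nearly all actives have a fitted effect of over 50% in size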). The procedure, abridged:
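Seed ERR cells 2,000/well; rest 6 h at 37 C/5% CO2; pin compounds in DMSO; incubate 18 h at 37 C; add One-Glo; wait 30 min at room temperature; measure luminescence.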

The nature of test [16]: qHTS assay to identify small molecule antagonists of the estrogen related receptor (ERR) signaling pathway - cell viability counter screen (AID 1224818).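 Also: viability measured after 17.5 h of compound exposure.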 The procedure, abridged: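 Multiplexed counter screen to separate cytotoxic compounds from true ERR modulators. ERR cells received DMSO-dissolved compounds after a 6 h pre-incubation, were exposed 17.5 h at 37 C, then assayed with CellTiter-Fluor fluorescence.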

Test [17] in a line: qHTS assay to identify small molecule antagonists of the estrogen related receptor signaling pathway with the pleiotropic PPARgamma coactivator (PGC) cell viability counter screen (AID 1224822). Summed up:
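Cells: PGC/ERR, 2,000/well, 1536-well format. Pre-incubation 6 h, 37 C/5% CO2. Compound exposure 17.5 h, 37 C. Detection: CellTiter-Fluor, 30 min, fluorescence.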

Records with an inconclusive call do not appear. A structure can be active in one record and inactive in another. The source made the active and inactive calls. Unless noted, calls follow the shape of the dose curve; as a rule, active = well fitted curve in the direction sought with a large enough effect in the repeat runs; inconclusive = weak or mixed curves; inactive = no such curve, though single readings can be large; an effect the other way counts as inactive or inconclusive.

Chain of Nuclear receptor subfamily 1 group I member 3 (Homo sapiens) (Q14994 whole entry, looked up): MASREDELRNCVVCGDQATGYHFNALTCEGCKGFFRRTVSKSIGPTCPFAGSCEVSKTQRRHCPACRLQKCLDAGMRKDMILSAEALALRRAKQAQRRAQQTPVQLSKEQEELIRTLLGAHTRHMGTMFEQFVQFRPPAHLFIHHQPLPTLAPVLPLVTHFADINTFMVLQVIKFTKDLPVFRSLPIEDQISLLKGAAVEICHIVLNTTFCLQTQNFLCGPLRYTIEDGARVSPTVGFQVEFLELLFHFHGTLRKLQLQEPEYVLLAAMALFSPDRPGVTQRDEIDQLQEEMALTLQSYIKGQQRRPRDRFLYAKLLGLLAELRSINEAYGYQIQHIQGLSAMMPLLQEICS
Chain of Luciferin 4-monooxygenase (Photinus pyralis) (P08659 whole entry, looked up): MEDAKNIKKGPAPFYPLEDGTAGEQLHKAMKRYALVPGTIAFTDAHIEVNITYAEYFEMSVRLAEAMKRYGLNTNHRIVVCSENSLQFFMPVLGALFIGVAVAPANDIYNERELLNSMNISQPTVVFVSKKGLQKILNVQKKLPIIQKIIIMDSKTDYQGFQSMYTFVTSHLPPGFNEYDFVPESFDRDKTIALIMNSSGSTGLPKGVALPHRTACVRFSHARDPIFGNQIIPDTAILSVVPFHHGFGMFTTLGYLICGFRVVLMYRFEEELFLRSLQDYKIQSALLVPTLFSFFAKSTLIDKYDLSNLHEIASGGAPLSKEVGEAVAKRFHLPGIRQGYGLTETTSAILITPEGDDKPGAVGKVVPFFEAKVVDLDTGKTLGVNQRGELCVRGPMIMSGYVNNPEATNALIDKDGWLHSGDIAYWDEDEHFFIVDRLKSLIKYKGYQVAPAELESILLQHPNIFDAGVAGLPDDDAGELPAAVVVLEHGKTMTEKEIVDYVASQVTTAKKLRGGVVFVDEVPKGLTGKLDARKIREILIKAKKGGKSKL
Chain of Thyrotropin receptor (Homo sapiens) (P16473 whole entry, looked up): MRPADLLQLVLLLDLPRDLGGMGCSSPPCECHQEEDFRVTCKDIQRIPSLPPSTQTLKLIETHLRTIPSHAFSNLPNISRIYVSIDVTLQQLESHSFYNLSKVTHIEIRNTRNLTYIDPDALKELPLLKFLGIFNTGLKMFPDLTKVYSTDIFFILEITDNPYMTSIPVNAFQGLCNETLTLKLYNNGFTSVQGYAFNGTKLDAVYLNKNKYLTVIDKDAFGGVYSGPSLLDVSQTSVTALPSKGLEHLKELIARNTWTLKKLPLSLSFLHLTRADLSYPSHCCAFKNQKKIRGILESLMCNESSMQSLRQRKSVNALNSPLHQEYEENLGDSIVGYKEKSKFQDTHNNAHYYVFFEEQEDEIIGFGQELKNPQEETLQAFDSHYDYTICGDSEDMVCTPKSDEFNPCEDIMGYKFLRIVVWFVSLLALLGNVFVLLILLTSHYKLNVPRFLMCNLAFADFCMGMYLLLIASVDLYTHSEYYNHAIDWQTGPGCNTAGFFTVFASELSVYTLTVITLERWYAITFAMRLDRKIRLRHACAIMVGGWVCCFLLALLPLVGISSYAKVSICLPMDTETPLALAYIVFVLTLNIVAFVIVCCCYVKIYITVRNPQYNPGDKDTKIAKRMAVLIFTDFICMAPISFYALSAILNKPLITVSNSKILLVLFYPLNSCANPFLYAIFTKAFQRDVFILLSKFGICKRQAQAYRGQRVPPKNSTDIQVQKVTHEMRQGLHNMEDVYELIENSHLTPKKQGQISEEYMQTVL

In the case of `C=CC(=O)OCCCC`, the Potency entry in [1], in [2], in test [3], in test [4], in test [5] and in test [6] was “inactive” each time. For the same compound, the Potency entry in test [7], in test [8], in test [9], in [10], in test [11] and in [12] was “inactive” each time. Besides, in test [13], the Potency result is “inactive”.
With `Cc1ccc(N)c([N+](=O)[O-])c1`, the Potency result in [1], in [2], in test [3], in test [4], in test [5] and in test [7] was “inactive” in each case. The Potency entry in [14], in test [8], in test [9], in [10] and in test [13] was “inactive” in each case.
On to `COc1ccc(C(=O)c2ccccc2O)c(O)c1`, for which the Potency entry in test [1], in test [2], in test [3], in test [4], in [5] and in test [6] was “inactive” each time. The Potency entry in test [7], in [14], in test [8], in test [10], in test [11] and in test [12] was “inactive” throughout.
As to `Brc1nc2ccccc2s1`, the Potency result in [1], in [2], in test [3], in test [4], in [5] and in [7] was “inactive” throughout. For the same compound, the Potency entry in [14], in test [8], in test [9], in test [10] and in [13] was “inactive” each time. The Potency in [6] is 39.8 µM (active).
In the case of `CC1=CC(C)(C)Nc2ccccc21`, the Potency result in [1], in [2], in test [3], in test [4], in test [6] and in [7] was “inactive” each time. The Potency entry in [14], in test [8], in test [9], in test [10], in [11] and in [12] was “inactive” throughout.
Turning to `C[C@]12C=CC(=O)C=C1CC[C@H]1[C@@H]3C[C@@H](O)[C@](O)(C(=O)CO)[C@@]3(C)C[C@H](O)[C@@]12F`, in [15], the call was inactive.
`CNC[C@H](O)c1ccc(O)c(O)c1`: the compound was called inactive in test [15].
Take `O=C(O)COCCN1CCN(C(c2ccccc2)c2ccc(Cl)cc2)CC1` (stereo not given): the Potency entry in [1], in test [2], in [6], in test [7], in [8] and in test [10] was “inactive” throughout. Moreover, the Potency entry in test [13] was “inactive”. Also, the outcome in [16] and in test [17] was inactive.
On to `CC/C=C\C/C=C\C/C=C\CCCCCCCC(=O)O`, for which the Potency entry in test [2], in [3], in [4], in test [5], in [6] and in test [7] was “inactive” each time. The Potency result in [8], in test [10] and in test [13] was “inactive” in each case.
In the case of `CC(C)=CCO`, the Potency entry in test [1], in test [2], in test [5], in [6], in test [7] and in test [14] was “inactive” each time. The Potency result in test [10], in test [11], in [12] and in [13] was “inactive” each time.
`C=C[C@H]1CN2CC[C@H]1C[C@H]2[C@H](O)c1ccnc2ccc(OC)cc12`: the Potency entry in [1], in test [2], in test [5], in [7], in test [8] and in [10] was “inactive” in each case.
For the compound `Cc1ccc(C(C)(C)C)c(O)c1`, the Potency was 47.4 µM (active) and inactive in [1]; 59.1 µM (active) in test [8]. The Potency result in [5], in [6], in test [7], in test [14], in test [10] and in [11] was “inactive” throughout. In addition, in test [12], the Potency result was “inactive”.
As for `CC/C(=C(/CC)c1ccc(O)cc1)c1ccc(O)cc1`, the Potency result in [1], in test [2], in test [7], in [14] and in [10] was “inactive” throughout. Also, the Potency in [5] was 60.6 µM (active) and inactive.
Consider `Oc1ccc(C(c2ccc(O)cc2)C(Cl)(Cl)Cl)cc1`, for which the Potency result in test [1], in test [2], in [6], in test [7] and in [14] was “inactive” in each case.
Take `Cc1ccc(S(=O)(=O)NCl)cc1`: the Potency entry in test [1], in test [2], in test [5], in test [7], in test [14] and in test [10] was “inactive” in each case. The Potency entry in test [11], in test [12] and in test [13] was “inactive” each time.
On to `CC(=O)[C@H]1CC[C@H]2[C@@H]3CC=C4C[C@@H](O)CC[C@]4(C)[C@H]3CC[C@]12C`, for which the Potency result in test [2], in test [5], in test [6], in test [7], in [14] and in [8] was “inactive” throughout. Also, the Potency entry in test [9], in [10], in test [11], in test [12] and in test [13] was “inactive” in each case.
With `Cc1ccc(/C(=C\CN2CCCC2)c2ccccn2)cc1`, the Potency result in test [1], in test [2], in test [7], in [14] and in test [10] was “inactive” throughout. Further, the compound was classed as inactive in test [16] and in test [17].
For `CC(=O)Oc1ccc(C(c2ccc(OC(C)=O)cc2)c2ccccn2)cc1`, the Potency result in test [1], in test [2], in test [5], in test [6], in [7] and in [14] was “inactive” throughout. The Potency entry in [10] and in test [13] was “inactive” throughout.
Consider `COc1cc([C@H]2Oc3cc([C@H]4Oc5cc(O)cc(O)c5C(=O)[C@@H]4O)ccc3O[C@@H]2CO)ccc1O`, for which the Potency entry in test [1], in test [2], in test [6], in test [7], in [11] and in [12] was “inactive” each time. In addition, the Potency in test [5] was 48.4 µM (active) and inactive; in [10] it was 54.3 µM (active) and inactive.
With `C=C[C@H]1CN2CC[C@H]1C[C@@H]2[C@@H](O)c1ccnc2ccc(OC)cc12`, the Potency entry in test [1], in test [2], in [5], in [7], in test [14] and in [8] was “inactive” each time. The Potency entry in test [10] was “inactive”.
`O=C1CCc2ccccc2O1`: the Potency entry in test [1], in test [2], in [5], in [6], in test [7] and in [14] was “inactive” each time. For the same compound, the Potency result in test [10], in test [11], in test [12] and in test [13] was “inactive” in each case.
In the case of `O=S1(=O)CCCO1`, the Potency result in test [1], in test [2], in [5], in test [6], in [7] and in [14] was “inactive” throughout. Also, the Potency result in test [8] and in test [10] was “inactive” in each case.
As for `CCCCCCCCCCC(CO)CCCCCCCC` (stereo not given), the Potency entry in test [1], in test [2], in test [6], in test [7], in [8] and in [10] was “inactive” each time.
